AMA1-RON2 inh = disrupts binding of P. falciparum AMA1 to RON2. AlphaScreen AMA1-biotinylated RON2 peptide binding. Potency, µM (top dose mostly 58.2 µM), hits mostly inhibitors. actives 0.2% (n = 360,000). AID 720542; further: nearly all actives have a fitted effect of over 45% in size
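AMA1 (3D7) with his tag at 25 nM final met compounds first, then biotinylated RON2 peptide at 25 nM; detection used donor plus acceptor beads, 10 µg/mL apiece, read by AlphaScreen after 30 min at room temperature.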
Pf growth 48h = inhibits P. falciparum growth in the first generation, 48 h; AID 504832; actives 5.9% (n = 310,000); Potency, µM (highest dose often 28.7 µM), hits mostly inhibitors; P. falciparum luciferase growth in erythrocytes, 48 h
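Parasite viability was followed by luminescence of a genomically integrated firefly luciferase. Cultures held 0.1% parasitemia at 2% hematocrit (final), incubated under 5% CO2 at 37 C.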
HCV inhibitor = inhibitors of hepatitis C virus infection. Huh7.5.1 HCVcc-Cre infection, luciferase reporter, 44 h. Potency, µM (titrated, usually from 41.8 µM), hits mostly inhibitors. actives 3.4% (n = 340,000). AID 651820
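Luciferase read-out (15 sec integration) after a 15 min room-temperature substrate step quantifies HCVcc-Cre infection. Cells, 1,000 per well, had compound added 4 h post-plating, then virus at ~0.5 moi, and were cultured 44 h.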
AmpC detergent = blocks E. coli AmpC beta-lactamase in detergent assay; P00811; AmpC hydrolysis of nitrocefin, absorbance 480 nm, 0.01% Triton; Potency, µM (doses to about 114 µM), usual class: inhibitors; actives 0.041% (n = 370,000); AID 485294; further: nearly all actives have a fitted effect of over 25% in size
Target sequence (P00811 whole entry, looked up): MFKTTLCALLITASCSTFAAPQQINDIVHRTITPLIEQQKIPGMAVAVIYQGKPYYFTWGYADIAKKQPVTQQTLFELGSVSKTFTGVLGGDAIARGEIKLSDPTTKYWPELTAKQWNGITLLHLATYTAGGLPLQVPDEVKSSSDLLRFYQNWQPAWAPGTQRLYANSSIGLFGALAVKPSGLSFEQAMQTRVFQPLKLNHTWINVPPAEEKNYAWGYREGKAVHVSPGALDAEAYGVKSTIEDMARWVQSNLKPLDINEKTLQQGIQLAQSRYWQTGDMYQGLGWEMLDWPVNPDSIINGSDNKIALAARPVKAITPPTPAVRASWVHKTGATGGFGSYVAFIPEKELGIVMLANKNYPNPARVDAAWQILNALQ
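AmpC (5.3 nM in the dispensed reagent) in 20 mM phosphate pH 7.0 with 0.01% (detergent screen) or 0.0001% Triton X-100 was preincubated with compounds for 15 min at room temperature. Nitrocefin was then added from an 800 uM solution, and hydrolysis was followed at 480 nm.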
Pf growth 96h = P. falciparum growth inhibition at 96 hour, primary screen for plastid delayed-death inhibitors | P. falciparum luciferase reporter growth, 96 h | AID 504834 | actives 6.9% (n = 320,000) | Potency, µM (highest dose often 28.7 µM), usual class: inhibitors
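Delayed-death screen, second-generation endpoint: infected erythrocytes, 2% hematocrit, 0.05% parasitemia final; 96 hours at 37 C, 5% CO2; luciferase detection reagent; luminescence decrease equals reduced growth.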
AmpC no deterg = blocks E. coli AmpC beta-lactamase in detergent-free assay. AmpC nitrocefin hydrolysis, absorbance 480 nm, 0.0001% Triton. Potency, µM (doses to about 57.1 µM), actives largely listed as inhibitors. actives 0.52% (n = 330,000). AID 485341; further: nearly all actives have a fitted effect of over 20% in size
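AmpC (5.3 nM in the dispensed reagent) in 20 mM phosphate pH 7.0 with 0.01% (detergent screen) or 0.0001% Triton X-100 was preincubated with compounds for 15 min at room temperature. Nitrocefin was then added from an 800 uM solution, and hydrolysis was followed at 480 nm.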
A number is an active result; [ ] = dose if it differs, or a comment. Only some compounds are listed: those with a hit (about 11% of all), similar ones and a draw of the others. The call rests on the fitted dose curve; in most records, active means well fitted curve in the direction sought with a large enough effect; inconclusive means small, poorly fitted or top-dose-only effect, or another doubt; inactive means no such curve, though single readings can be large; an effect the other way counts as inactive or inconclusive.

Cc1ccc(S(=O)(=O)N(CC(=O)N2CCOCC2)c2ccc(C(C)C)cc2)cc1 was read as AMA1-RON2 inh inactive, Pf growth 48h inactive, HCV inhibitor inactive, AmpC detergent inactive, Pf growth 96h 10µM and AmpC no deterg inactive.
`CC1CCN(c2ccccc2NC(=O)c2ccc(C#N)cc2F)CC1` gave AMA1-RON2 inh inactive, Pf growth 48h inconclusive, HCV inhibitor 10µM, AmpC detergent inactive, Pf growth 96h inactive and AmpC no deterg inactive.
O=C(Nc1cccc(-n2cccn2)c1)C1CCCN(Cc2cccc(F)c2F)C1 (centres undefined) was read as AMA1-RON2 inh inactive, Pf growth 48h inactive, HCV inhibitor inconclusive, AmpC detergent inactive, Pf growth 96h inactive and AmpC no deterg inactive.
`COc1ccc(-n2c(CCC(=O)O)ccc2-c2ccccc2)c(OC)c1` gave AmpC detergent inactive.
CC(C)Oc1ccc(CNC(=O)c2cnc3sc(N4CCCC4)nn3c2=O)cc1 was read as AmpC detergent inactive.
COc1ccc(NC(=O)CCCN2C(=O)C3CC=CCC3C2=O)cc1 (centres undefined) was read as AMA1-RON2 inh inactive, Pf growth 48h inactive, AmpC detergent inactive, Pf growth 96h 10µM and AmpC no deterg inactive.
For C[C@@H]1C=C(C(=O)N2CCN(Cc3ccc4c(c3)OCO4)CC2)O[C@H](OCCCCO)C1 the results were AMA1-RON2 inh inactive, Pf growth 48h inactive, HCV inhibitor inactive[8.37 µM], AmpC detergent inactive, Pf growth 96h inactive and AmpC no deterg inactive.
Screening CCN1CCN(Cc2ccc(NC(=O)c3cc(NC(=O)c4cncc(-c5cccs5)c4)cc(OC)c3)cc2C(F)(F)F)CC1 returned AMA1-RON2 inh inconclusive, Pf growth 48h inconclusive, HCV inhibitor inconclusive, AmpC detergent inactive, Pf growth 96h inconclusive and AmpC no deterg inactive.
Screening CCOC(=O)c1ccc(-c2ccc3c(=O)c4ccccc4n(C)c3c2)cc1F returned AMA1-RON2 inh inactive, Pf growth 48h inactive, HCV inhibitor inactive, AmpC detergent inconclusive, Pf growth 96h inactive and AmpC no deterg inactive.
For CC(C)CN(CCCNC(=O)c1cc(-c2cccs2)nc2ccccc12)CC(C)C the results were AmpC detergent inactive.
`Cc1ccc(CCNC(=O)CCc2cn(Cc3ccccc3C)c3ccccc23)cc1` gave AmpC detergent inactive.
Screening COc1ccc(-c2cc3nc(N)cc(=O)n3[nH]2)cc1 returned AmpC detergent inactive.
COc1ccc(CN(C(=O)CNC(=O)c2ccco2)C(C(=O)NCC2CCCO2)c2ccccc2)cc1 (centres undefined) was read as AMA1-RON2 inh inactive, Pf growth 48h inactive, HCV inhibitor inactive, AmpC detergent inactive, Pf growth 96h 2.33µM and AmpC no deterg inactive.
Screening COc1ccccc1-c1oc2ccccc2c1-c1ccc2cc[nH]c2c1 returned AMA1-RON2 inh inactive, Pf growth 48h 2.08µM, HCV inhibitor 11.2µM, AmpC detergent inactive, Pf growth 96h inconclusive and AmpC no deterg inactive.
For CCCCn1c(C)cc2c(c1=O)C1O[C@](c3ccsc3)(Cc3ccccc31)O2 the results were Pf growth 48h inconclusive, AmpC detergent inconclusive, Pf growth 96h inactive[5.75 µM] and AmpC no deterg inconclusive.
For Cc1oc2ccc(O)c(CN3CCN(C)CC3)c2c1C(=O)Nc1cccc(C(F)(F)F)c1 the results were AmpC detergent inactive.
Cc1ccc([N+](=O)[O-])c(OCC(=O)OCC(=O)c2ccccc2)c1 was read as AMA1-RON2 inh inactive, Pf growth 48h inactive, HCV inhibitor inactive, AmpC detergent inconclusive, Pf growth 96h 0.93µM and AmpC no deterg inactive.
For CCOC(=O)c1c(S(=O)(=O)N2CCCC(C(=O)Nc3ccc(C)cn3)C2)c(C)n(C)c1C (centres undefined) the results were AMA1-RON2 inh inactive, Pf growth 48h 13µM, HCV inhibitor inactive, AmpC detergent inactive, Pf growth 96h inactive and AmpC no deterg inactive.
For CCN1CCN(CCCNC(=O)c2ccc3c(c2)N(Cc2ccc(C)cc2)CCS3)CC1 the results were AMA1-RON2 inh inactive, Pf growth 48h 17µM, HCV inhibitor 11µM, AmpC detergent inactive, Pf growth 96h inconclusive and AmpC no deterg inactive.
`Cc1c(Nc2ncccc2C(=O)O)cccc1C(F)(F)F` gave AMA1-RON2 inh inactive, Pf growth 48h inactive, HCV inhibitor inactive, AmpC detergent inactive, Pf growth 96h inactive and AmpC no deterg inactive.
`O=C(Cc1csc(Nc2nc(=S)[nH]c3ccccc23)n1)NCc1cccc(Cl)c1` gave AMA1-RON2 inh inactive, Pf growth 48h inactive, HCV inhibitor inconclusive, AmpC detergent inactive, Pf growth 96h inconclusive and AmpC no deterg inactive.
`CCOC(=O)[C@H]1[C@H]2COc3ccccc3[C@@H]2N2C(=O)c3cc(Cl)ccc3NC(=O)[C@@]12C` gave AMA1-RON2 inh inactive, Pf growth 48h 10µM, HCV inhibitor inactive, AmpC detergent inactive, Pf growth 96h 12µM and AmpC no deterg inactive.
Screening CCn1c(COc2ccccc2)nnc1SCC(=O)C(C)(C)C returned AMA1-RON2 inh inactive, Pf growth 48h 12µM, HCV inhibitor inactive, AmpC detergent inactive, Pf growth 96h 9.3µM and AmpC no deterg inactive.
`Cc1ccc(NS(=O)(=O)c2cccc(C(=O)NC3CCN(Cc4ccccc4)CC3)c2)c(C)c1` gave AMA1-RON2 inh inactive and HCV inhibitor 14µM.
CC(O)CN(CCN(CC(C)O)CC(C)O)CC(C)O (centres undefined) was read as Pf growth 48h inactive and Pf growth 96h inactive.
CCCCCCCCCn1ccc(=N)cc1 was read as AMA1-RON2 inh inactive, Pf growth 48h 0.165µM, HCV inhibitor 0.0398µM, AmpC detergent inactive, Pf growth 96h inconclusive and AmpC no deterg inactive.
`FC(F)(F)C(Oc1nc(NC2CCCCC2)nc(N2CCOCC2)n1)C(F)(F)F` gave AMA1-RON2 inh inactive, Pf growth 48h 12µM, HCV inhibitor inconclusive, AmpC detergent inactive, Pf growth 96h inconclusive and AmpC no deterg inactive.
`COc1cc(CCCN2C(N)=NC[C@@H]2Cc2ccc(O)cc2)cc(OC)c1OC` gave AMA1-RON2 inh inactive, Pf growth 48h inconclusive, HCV inhibitor inactive, AmpC detergent inactive, Pf growth 96h 2.3µM and AmpC no deterg inactive.
`O=C(CSCc1ccc(F)cc1)Nc1ccc(N2CCOCC2)cc1N1CCOCC1` gave AMA1-RON2 inh inactive, Pf growth 48h 5.86µM, HCV inhibitor inactive, AmpC detergent inactive, Pf growth 96h 13.1µM and AmpC no deterg inactive.
Cc1nc2ccccc2c(=O)n1/N=C/c1ccc([N+](=O)[O-])o1 was read as Pf growth 48h 13µM, AmpC detergent inactive, Pf growth 96h 5.9µM and AmpC no deterg inactive.
